Test results published in PubChem BioAssay (NCI).
Compounds without any hit were thinned out: in the full panel of roughly 79,000, 15% have a hit. Active and inactive are the calls of the source. No stated cut-off is given here; in the data, active means growth inhibition above about 70%; inactive means the rest.

Tests used:
[1] = NCI Yeast Anticancer Drug Screen. Data for the rad52 strain (AID 147);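 further: 0% = growth of vehicle-treated control cultures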; conditions: S. cerevisiae rad52 mutant growth inhibition, hits give high values
Summary of the method: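 Inhibition of yeast growth, referenced to vehicle controls, was the measured output for a strain with defective DNA damage repair.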

[2] = NCI Yeast Anticancer Drug Screen. Data for the wt1 strain (AID 149);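 further: 0% = growth of vehicle-treated wt1 cultures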; conditions: S. cerevisiae wt1 strain (SPY 50644) growth inhibition, hits give high values
Summary of the method: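 wt1 strain grown with compound or vehicle; inhibition taken from the growth difference.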

[3] = NCI Yeast Anticancer Drug Screen. Data for the mgt1 strain (AID 153); conditions: S. cerevisiae mgt1 mutant growth inhibition, hits give high values
Summary of the method: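 In the mgt1 strain, test compounds were added and growth inhibition was determined relative to vehicle-treated controls.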

[4] = NCI Yeast Anticancer Drug Screen. Data for the rad50 strain (AID 155);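 further: 0% = growth of vehicle-only cultures of the same strain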; conditions: S. cerevisiae rad50 strain growth inhibition, hits give high values
Summary of the method: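 DNA repair mutant yeast, compound exposure, growth read-out; inhibition is taken relative to vehicle.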

[5] = NCI Yeast Anticancer Drug Screen. Data for the mec2-1 strain (AID 157); conditions: S. cerevisiae mec2-1 strain, hits give high values
Summary of the method: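 Each compound was tested on mec2-1 yeast, a strain altered in DNA damage repair or cell cycle control. Growth inhibition is reported relative to vehicle.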

[6] = NCI Yeast Anticancer Drug Screen. Data for the rad14 strain (AID 159);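 further: 0% = growth of vehicle-treated control cultures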; conditions: S. cerevisiae rad14 strain growth inhibition, hits give high values
Summary of the method: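 DNA repair-defective yeast, compound-exposed; % growth inhibition derived by comparison with vehicle-treated controls.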

[7] = NCI Yeast Anticancer Drug Screen. Data for the sgs1 mgt1 strain (AID 161);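 further: 0% = growth of cultures given vehicle only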; conditions: S. cerevisiae sgs1 mgt1 strain, hits give high values
Summary of the method: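 Inhibition of yeast growth, normalised to vehicle-treated controls, is reported for a strain bearing genetic alterations in DNA damage repair.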

[8] = NCI Yeast Anticancer Drug Screen. Data for the CLN2oe strain (AID 163);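 further: 0% = growth of vehicle-only control cultures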; conditions: S. cerevisiae CLN2oe strain, hits give high values
Summary of the method: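 First, the altered yeast strain was treated with each compound; second, its growth was measured; finally, inhibition was derived by comparison with vehicle controls.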

[9] = NCI Yeast Anticancer Drug Screen. Data for the cln2 rad14 strain (AID 165);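 further: 0% = growth equal to vehicle treated cultures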; conditions: S. cerevisiae cln2 rad14 strain, hits give high values
Summary of the method: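 Test compounds were added to cln2 rad14 yeast cultures; inhibition of growth was then determined by comparison with vehicle treatment.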

[10] = NCI Yeast Anticancer Drug Screen. Data for the bub3 strain (AID 167); conditions: S. cerevisiae bub3 mutant strain, hits give high values
Summary of the method: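 In this screen, a yeast mutant lacking normal mitotic checkpoint function is challenged with compound. Relative growth versus vehicle gives the inhibition value.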

[11] = NCI Yeast Anticancer Drug Screen. Data for the wt2 strain (AID 169);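 further: 0% = growth of vehicle-treated yeast cultures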; conditions: S. cerevisiae wt2 strain growth inhibition, hits give high values
Summary of the method: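 The panel's yeast strains carry defined changes in DNA repair or cell cycle genes. Each strain is grown with compound, and growth loss is scored relative to vehicle.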

[12] = NCI Yeast Anticancer Drug Screen. Data for the sgs1 strain (AID 173);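 further: 0% = growth of vehicle-only control cultures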; conditions: S. cerevisiae sgs1 mutant, hits give high values
Summary of the method: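 Vehicle-treated cultures served as reference for growth inhibition of a yeast strain altered in DNA damage repair or cell cycle control after compound exposure.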

[13] = NCI Yeast Anticancer Drug Screen. Data for the mlh1 rad18 strain (AID 175); conditions: S. cerevisiae mlh1 rad18 strain growth inhibition, hits give high values
Summary of the method: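 Inhibition values reflect reduced growth of mutant yeast versus vehicle-treated controls following compound exposure; the mutations affect DNA damage repair.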

[14] = NCI Yeast Anticancer Drug Screen. Data for the rad18 strain (AID 177); conditions: S. cerevisiae rad18 mutant growth inhibition, hits give high values
Summary of the method: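 Steps: expose repair-mutant yeast to compound; measure growth; express as inhibition relative to vehicle control.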

[15] = NCI Yeast Anticancer Drug Screen. Data for the mlh1 strain (AID 171);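 further: 0% = growth of vehicle-treated control cultures of the same strain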; conditions: S. cerevisiae mlh1 strain growth inhibition, hits give high values
Summary of the method: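 Inhibition values reflect reduced yeast growth in the presence of compound, referenced to vehicle controls, using a strain chosen for its alteration in DNA repair or cell cycle control.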

[16] = at 5.0 µM (retest, dose inferred, filed as 0.5)
[17] = at 50.0 µM (retest, dose inferred, filed as 5.0)

Measured: growth inhibition

CC(=O)N1C=Cc2c(c(C)c3c([nH]c4ccccc43)c2C)C1
inactive: [1]; at 1.2 µM 25% | [2]; at 1.2 µM -7% | [2]; at 3.7 µM 28% | [3]; at 1.2 µM 29% | [3]; at 3.7 µM 64% | [4]; at 1.2 µM 67% | [5]; at 1.2 µM -5% | [5]; at 3.7 µM 33% | [5]; [16] 12% | [6]; at 1.2 µM 7% | [6]; at 3.7 µM 32% | [7]; [16] 16% | [8]; at 1.2 µM 31% | [8]; at 3.7 µM 52% | [9]; [16] 24% | [10]; at 1.2 µM 16% | [10]; at 3.7 µM 52% | [10]; [16] 14% | [11]; at 1.2 µM 10% | [11]; at 3.7 µM 36% | [12]; at 1.2 µM -7% | [12]; at 3.7 µM 32% | [13]; [16] 44% | [14]; at 1.2 µM 23% | [14]; at 3.7 µM 44%
active: [1]; at 3.7 µM 88% | [1]; at 11.0 µM 95% | [1]; at 33.0 µM 96% | [1]; at 100.0 µM 97% | [2]; at 11.0 µM 82% | [2]; at 33.0 µM 90% | [2]; at 100.0 µM 92% | [3]; at 11.0 µM 91% | [3]; at 33.0 µM 96% | [3]; at 100.0 µM 95% | [4]; at 3.7 µM 91% | [4]; [16] 82% | [4]; at 11.0 µM 95% | [4]; at 33.0 µM 96% | [4]; [17] 91% | [4]; at 50.0 µM 87.2% | [4]; at 100.0 µM 95% | [5]; at 11.0 µM 81% | [5]; at 33.0 µM 91% | [5]; [17] 84% | [5]; at 50.0 µM 87.3% | [5]; at 100.0 µM 93% | [6]; at 11.0 µM 79% | [6]; at 33.0 µM 90% | [6]; at 100.0 µM 94% | [7]; [17] 91% | [7]; at 50.0 µM 88% | [8]; at 11.0 µM 91% | [8]; at 33.0 µM 95% | [8]; at 100.0 µM 95% | [9]; [17] 86% | [9]; at 50.0 µM 79.8% | [10]; at 11.0 µM 90% | [10]; at 33.0 µM 95% | [10]; [17] 86% | [10]; at 50.0 µM 85.3% | [10]; at 100.0 µM 96% | [11]; at 11.0 µM 81% | [11]; at 33.0 µM 90% | [11]; at 100.0 µM 92% | [12]; at 11.0 µM 86% | [12]; at 33.0 µM 95% | [12]; at 100.0 µM 95% | [13]; [17] 95% | [13]; at 50.0 µM 88.8% | [14]; at 11.0 µM 91% | [14]; at 33.0 µM 96% | [14]; at 100.0 µM 96%

O=[N+]([O-])/C=C/c1cc2ccc3ccccc3c2[nH]1
active: [1]; at 11.0 µM 83% | [1]; at 33.0 µM 88% | [1]; at 100.0 µM 88% | [2]; at 33.0 µM 79% | [2]; at 100.0 µM 93% | [3]; at 11.0 µM 81% | [3]; at 33.0 µM 95% | [3]; at 100.0 µM 93% | [4]; at 3.7 µM 70% | [4]; at 11.0 µM 78% | [4]; at 33.0 µM 83% | [4]; [17] 96% | [4]; at 50.0 µM 95.8% | [4]; at 100.0 µM 82% | [5]; at 33.0 µM 88% | [5]; [17] 98% | [5]; at 50.0 µM 98.8% | [5]; at 100.0 µM 93% | [6]; at 33.0 µM 88% | [6]; at 100.0 µM 91% | [7]; [16] 88% | [7]; [17] 97% | [7]; at 50.0 µM 98.7% | [8]; at 100.0 µM 87% | [9]; [17] 83% | [9]; at 50.0 µM 97.2% | [10]; at 33.0 µM 86% | [10]; [17] 96% | [10]; at 50.0 µM 98.8% | [10]; at 100.0 µM 91% | [11]; at 11.0 µM 87% | [11]; at 33.0 µM 95% | [11]; at 100.0 µM 93% | [15]; at 11.0 µM 83% | [15]; at 33.0 µM 93% | [15]; at 100.0 µM 93% | [12]; at 3.7 µM 72% | [12]; at 11.0 µM 89% | [12]; at 33.0 µM 94% | [12]; at 100.0 µM 92% | [13]; [16] 84% | [13]; [17] 94% | [13]; at 50.0 µM 98% | [14]; at 3.7 µM 86% | [14]; at 11.0 µM 90% | [14]; at 33.0 µM 92% | [14]; at 100.0 µM 87%
inactive: [1]; at 1.2 µM 27% | [1]; at 3.7 µM 66% | [2]; at 1.2 µM 9% | [2]; at 3.7 µM 19% | [2]; at 11.0 µM 41% | [3]; at 1.2 µM 15% | [3]; at 3.7 µM 55% | [4]; at 1.2 µM 39% | [4]; [16] 63% | [5]; at 1.2 µM 20% | [5]; at 3.7 µM 33% | [5]; [16] 55% | [5]; at 11.0 µM 63% | [6]; at 1.2 µM 11% | [6]; at 3.7 µM 27% | [6]; at 11.0 µM 62% | [8]; at 1.2 µM 0% | [8]; at 3.7 µM 12% | [8]; at 11.0 µM 31% | [8]; at 33.0 µM 63% | [9]; [16] -6% | [10]; at 1.2 µM 12% | [10]; at 3.7 µM 28% | [10]; [16] 50% | [10]; at 11.0 µM 58% | [11]; at 1.2 µM 26% | [11]; at 3.7 µM 57% | [15]; at 1.2 µM 25% | [15]; at 3.7 µM 50% | [12]; at 1.2 µM 39% | [14]; at 1.2 µM 61%

CCC(OC(C)=O)C1CC(C(C)C)CCC1C (stereo unspecified)
inactive: [1]; at 1.2 µM 1% | [1]; at 3.7 µM 2% | [1]; at 11.0 µM 4% | [1]; at 33.0 µM -73% | [1]; at 100.0 µM 22% | [2]; at 1.2 µM -1% | [2]; at 3.7 µM -1% | [2]; at 11.0 µM -2% | [2]; at 33.0 µM 2% | [2]; at 100.0 µM 44% | [3]; at 1.2 µM -1% | [3]; at 3.7 µM 0% | [3]; at 11.0 µM 0% | [3]; at 33.0 µM 5% | [4]; at 1.2 µM 4% | [4]; at 3.7 µM -43% | [4]; [16] 3% | [4]; at 11.0 µM 5% | [4]; at 33.0 µM 4% | [4]; [17] 9% | [4]; at 50.0 µM -15.1% | [4]; at 100.0 µM 53% | [5]; at 1.2 µM 2% | [5]; at 3.7 µM 3% | [5]; [16] 4% | [5]; at 11.0 µM 6% | [5]; at 33.0 µM 9% | [5]; [17] 34% | [5]; at 50.0 µM 24.2%
active: [3]; at 100.0 µM 82%
